12-LOX inh = Primary qHTS assay for inhibitors of human arachidonate 12S-lipoxygenase (ALOX12): Round 2 | Polyunsaturated fatty acid lipoxygenase ALOX12 (Homo sapiens), P18054 | purified 12hLO, xylenol orange hydroperoxide absorbance | Potency, µM (doses to about 108 µM), most hits filed as inhibitors | 580,000 tested, 1.1% active
Target sequence (P18054 whole entry, looked up): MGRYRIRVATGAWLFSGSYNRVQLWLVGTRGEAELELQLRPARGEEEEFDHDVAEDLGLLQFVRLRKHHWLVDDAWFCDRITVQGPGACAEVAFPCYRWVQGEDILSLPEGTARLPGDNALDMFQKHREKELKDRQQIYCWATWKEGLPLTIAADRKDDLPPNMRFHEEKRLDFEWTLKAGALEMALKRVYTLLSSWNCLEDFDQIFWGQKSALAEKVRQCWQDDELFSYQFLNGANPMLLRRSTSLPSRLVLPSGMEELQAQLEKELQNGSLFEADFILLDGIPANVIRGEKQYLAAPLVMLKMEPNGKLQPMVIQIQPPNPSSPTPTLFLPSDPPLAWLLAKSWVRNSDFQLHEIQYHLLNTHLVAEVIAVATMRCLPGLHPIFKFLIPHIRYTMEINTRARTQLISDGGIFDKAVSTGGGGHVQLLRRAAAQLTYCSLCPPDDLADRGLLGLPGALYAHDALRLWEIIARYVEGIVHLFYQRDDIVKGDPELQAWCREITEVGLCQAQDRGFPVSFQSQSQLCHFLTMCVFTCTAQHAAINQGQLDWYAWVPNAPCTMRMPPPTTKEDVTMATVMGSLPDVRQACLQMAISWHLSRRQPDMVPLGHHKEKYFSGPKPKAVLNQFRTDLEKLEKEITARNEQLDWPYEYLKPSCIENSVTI
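Purified human 12hLO (150 nM final) in 25 mM Hepes, 0.01% Triton X-100, pH 7.0 was preincubated 15 min at room temperature with compound. Then 40 uM arachidonic acid was added, 30 min. Hydroperoxide was read by Fe-XO absorbance ratio 573/405 nm.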
PINK1 expr mod = A Quantitative High throughput Screen to Identify Chemical Modulators of PINK1 Expression. PINK1 immunofluorescence, high-content cytometry, 24 h. Potency, µM (highest dose often 76.6 µM), most hits filed as activators. 410,000 tested, 0.2% active. AID 624263, 2012; active means well fitted activation curve with a large enough effect; inconclusive means small, poorly fitted or top-dose-only effect; cell line not stated here; further: nearly all actives have a fitted effect of over 65% in size
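Stable cell line treated 24 h with compounds at 5 concentrations (CCCP controls), then fixed and immunostained for PINK1 plus nuclear and cell stains; PINK1 immunofluorescence quantified by laser-scanning microplate cytometry.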
MCF10A rereplic = A quantitative high throughput screen for small molecules that induce DNA re-replication in MCF 10a normal breast cells. MCF 10A DNA re-replication, Hoechst nuclear intensity, 48 h. Potency, µM (titrated, usually from 46.1 µM), usual class: activators. 350,000 tested, 2.9% active. AID 624296, 2012; further: nearly all actives have a fitted effect of over 50% in size
KB-3-1 tox = qHTS assay for MDR1-selective chemotherapeutics: Primary screen using the parental adenocarcinoma cell KB-3-1. KB-3-1 viability, CellTiter-Glo ATP luminescence, 72 h. Potency, µM (series often up to 46.1 µM), most hits filed as cytotoxic. 400,000 tested, 1.4% active; further: nearly all actives have a fitted effect of over 60% in size
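Cytotoxicity measured as CellTiter-Glo luminescence after 72 h at 37 C. Compound titrations were pinned onto drug-naive KB-3-1 parental adenocarcinoma cells grown in DMEM with 10% FBS, and normalized data fitted to concentration-response curves.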
SW480 rerep = A quantitative high throughput screen for small molecules that induce DNA re-replication in SW480 colon adenocarcinoma cells; Potency, µM (doses to about 46.1 µM), usual class: activators; 340,000 tested, 1.8% active; SW480 DNA re-replication, Hoechst DNA content imaging, 48 h; further: nearly all actives have a fitted effect of over 55% in size
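Hoechst fluorescence of nuclei (405 nm excitation, 500-530 nm emission) measured by plate-scanning imager after 48 hr compound exposure at 37 C; re-replication scored as increased number of nuclei with elevated intensity.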
KB-V1 cytotox = qHTS assay for MDR1-selective chemotherapeutics: Primary screen using the drug-selected MDR subline cells KB-V1. KB-V1 MDR cells viability, CellTiter-Glo, 72 h. Potency, µM (top dose mostly 46.1 µM), actives largely listed as cytotoxic. 400,000 tested, 3.4% active; further: nearly all actives have a fitted effect of over 60% in size
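Potencies derive from concentration-effect curves fitted to normalized luminescence (CellTiter-Glo) of KB-V1 cells treated for 72 h at 37 degrees C in phenol-red-free DMEM containing 10% FBS.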
A number is an active result; 0 = inactive; ? = inconclusive; - = no result given. The list is not random: actives were taken first. Their share in the collection is about 5.8%. Unless noted, the call rests on the fitted dose curve; in most records, active means well fitted curve in the direction sought with a large enough effect; inconclusive means small, poorly fitted or top-dose-only effect, or another doubt; inactive means no such curve, though single readings can be large; an effect the other way counts as inactive or inconclusive.

SMILES	12-LOX inh	PINK1 expr mod	MCF10A rereplic	KB-3-1 tox	SW480 rerep	KB-V1 cytotox
Cc1cccc(Cc2cnc(N3C(=N)SC(C)C3=O)s2)c1 (centres undefined)	0	0	0	0	0	?
CCOC(=O)c1cc2c(=O)n3ccccc3nc2n(C(C)C)c1=NC(=O)c1ccco1	0	0	7.3µM	0	7.3µM	?
O=C(O)c1cccc(-n2c(/C=C/c3ccccc3)nc3ccccc3c2=O)c1	?	0	0	0	?	0
Cc1nn(Cc2ccc(Cl)cc2Cl)c(C)c1NC(=O)CCl	0	0	?	15µM	0	18µM
N=C(N)SCc1cccc(F)c1	0	-	-	-	-	-
CN=C1SC(CC(=O)Nc2ccc(F)cc2F)C(=O)N1/N=C/c1ccc(OC(F)F)c(OC)c1 (centres undefined)	0	0	4.6µM	0	0	0
Cc1sc2ncnc(N3CCN(C(=O)c4ccco4)CC3)c2c1C	0	0	?	?	0	18µM
CN1CCN(C2CN(Cc3cn(Cc4ccc(Cl)cc4)nn3)S(=O)(=O)C2)CC1 (centres undefined)	28.2µM	0	-	0	-	0
Nc1c(C(=O)NCCc2ccccc2)sc2nc(N3CCOCC3)c3c(c12)CCCC3	0	0	16µM	0	15µM	0
Cc1ccc(/C(C#N)=C\c2cccn2C)cc1	45µM	-	-	-	-	-
C[C@H](CO)N1C[C@H](C)[C@@H](CN(C)S(=O)(=O)c2ccc(Cl)cc2)Oc2ccc(NS(=O)(=O)c3ccccc3)cc2CC1=O	0	0	0	0	0	?
Fc1ccccc1-c1noc2c1CN(Cc1cccn1-c1nccs1)CC2	0	-	-	-	-	-
Cc1ccccc1Cn1c(C)c(C(=O)N(C)Cc2ccc(F)cc2)sc1=O	0	0	-	?	-	16µM
CC1CCN(C(=O)C(=O)N2CCN(c3nc(-c4ccco4)c4c(c3C#N)CC(C)(C)OC4)CC2)CC1	14µM	-	-	-	-	-
COc1ccc(Nc2cc(C)c3cc(NC(=O)c4ccccc4Cl)ccc3n2)cc1	0	0	-	0	-	18.4µM
S=C(NNC(=S)Nc1ccc(Cl)cc1)NNc1ccccc1	45µM	0	-	?	-	0
COc1ccc(Cl)cc1Nc1nc(-c2sc(NC(=O)c3ccco3)nc2C)cs1	?	0	0	0	0	0
O=C(CSc1nc(-c2ccccc2)c(-c2ccccc2)o1)Nc1nnc(-c2ccccc2)s1	0	0	0	0	0	7.3µM
COc1ccc(NS(=O)(=O)c2ccc(N3CCCC3=O)cc2)cn1	0	0	10.3µM	?	20.6µM	?
CS(=O)(=O)c1ccc(C2=C(c3ccccc3)C(=O)OC2)cc1	0	0	0	0	0	0
O=C(Cn1cnc2onc(-c3ccc(Cl)cc3)c2c1=O)Nc1ccc(F)cc1	44.7µM	0	-	0	-	0
COc1cccc(C2=NOC(C(=O)NCc3ccccc3)C2)c1 (centres undefined)	0	0	1.6µM	12µM	?	?
N#C/C(=C/c1cccc(O)c1)c1nc2ccccc2o1	0	-	-	-	-	-
CCc1cccc(NS(=O)(=O)c2ccc3c(c2)CC(C)N3C(=O)C2CC2)c1 (centres undefined)	?	0	-	?	-	13µM
CCN(CC)S(=O)(=O)c1cccc(C(=O)N/N=C(\C)c2ccc(O)cc2O)c1	0	0	3.7µM	0	1.8µM	?
SMILES	12-LOX inh	PINK1 expr mod	MCF10A rereplic	KB-3-1 tox	SW480 rerep	KB-V1 cytotox
Cc1oc(-c2cccs2)nc1CN1CC[C@@](O)(c2ccccc2)[C@H]2CCCC[C@@H]21	0	0	0	0	0	0
Cc1cccc(Cn2c(CN3CCOCC3)nc3c2c(=O)[nH]c(=O)n3C)c1	0	-	-	-	-	-
O=C(CCN1CCCCCC1)c1ccccc1	0	0	0	0	0	0
Cc1cccc2c(=O)n3c(cc12)-c1[nH]c2ccccc2c1CC3	?	?	21µM	0	?	0
CCCN(CC(=O)Nc1ccccc1C)C(=O)c1nn(CC)c(=O)c2ccccc12	0	0	0	0	0	8.2µM
O=C(NCc1ccc2c(c1)OCO2)C1CN(c2ccc(F)cc2)C(=O)N1 (centres undefined)	0	-	-	-	-	-
O=C(O)CN(CCO)CCO	0	-	-	-	-	-
Cc1nnc(NC(=O)CSc2nc(C(C)C)nc3ccccc23)s1	0	-	0	0	?	?
O=C(Cc1ccc(-c2ccccc2)cc1)N1CC(COc2ccccc2)C2(C1)CN(C(=O)c1cn[nH]c1)C2 (centres undefined)	0	-	-	-	-	-
COc1cc(NC(=O)CN2c3ccccc3CC2C)cc(OC)c1OC (centres undefined)	0	0	0	0	0	0
O=C(NCC1Cn2cccc2CN1Cc1ccccc1)c1ccoc1 (centres undefined)	0	-	-	-	-	-
Cc1cccc(NC(=O)CCNS(=O)(=O)c2cccc3nonc23)c1C	0	0	0	0	0	0
COCCNC(=S)Nc1ccc2nc(N3CCCC3)cc(C)c2c1	0	0	0	0	0	16.4µM
Cc1ccc2[nH]cc(CCNC(=O)c3cccnc3)c2c1	0	0	21µM	0	0	0
CCCc1cc(N2CCN(C(=O)c3ccco3)CC2)n2c(nc3ccccc32)c1C#N	0	0	20.6µM	0	?	0
COc1ccc2c(c1OC)C(=O)N(c1cccc(C(F)(F)F)c1)C2	0	3.2µM	0	0	0	0
Cc1nn(-c2ccc(C(C)C)cc2)c(C)c1[C@@H]1C=C[C@@H](NCc2cccc(C#N)c2)C1	0	-	-	-	-	-
Cc1onc(-c2ccccc2Cl)c1C(=O)Nc1cccc(-c2cn3cccnc3n2)c1	-	0	?	0	0	16µM
O=C1CCCN1c1ccc(S(=O)(=O)NCCc2ccc(Cl)cc2)cc1	0	0	0	0	0	18.4µM
CC(C)CNC(=S)NNC(=O)c1csc2c1CCC(C)C2 (centres undefined)	?	0	0	0	0	7.3µM
CC(=O)Nc1cccc(NC(=O)c2cc(-c3cccnc3)nc3ccc(Cl)cc23)c1	0	0	?	0	0	0
CN(C)S(=O)(=O)c1ccc(N2CCCC2)c(C(=O)Nc2nccs2)c1	0	0	0	0	0	?
Cc1ccc(OCc2nnc(SCC(=O)N3c4ccccc4Sc4ccc(Cl)cc43)o2)cc1	0	0	0	0	0	8.2µM
Cc1[nH]n2c(=O)c3c(nc2c1-c1ccccc1)CCC3	?	0	0	0	0	0
COc1ccc(C2Cn3nnc(-c4noc(-c5ccc(Cl)cc5OC)n4)c3CO2)cc1 (centres undefined)	0	-	-	-	-	-
COC(=O)CC1(C(=O)OC)Oc2ccc(Br)cc2C(=O)N1c1ccc(Br)cc1Cl (centres undefined)	0	0	?	?	?	18.4µM

Assay outcomes: PubChem, National Center for Advancing Translational Sciences (NCATS)
